# Measurements from the supplement of paper PMC3334620.
# In all, about 33,000 sequences were measured (“E-score (-0.5 to 0.5)”: median about -0.011, highest 2% from about 0.28 on). Many of the other results were omitted from the sample, so the highest values are more common in it than they were.
# Molecular target: T1, Gcr1 (UniProt P07261)
# T1 sequence: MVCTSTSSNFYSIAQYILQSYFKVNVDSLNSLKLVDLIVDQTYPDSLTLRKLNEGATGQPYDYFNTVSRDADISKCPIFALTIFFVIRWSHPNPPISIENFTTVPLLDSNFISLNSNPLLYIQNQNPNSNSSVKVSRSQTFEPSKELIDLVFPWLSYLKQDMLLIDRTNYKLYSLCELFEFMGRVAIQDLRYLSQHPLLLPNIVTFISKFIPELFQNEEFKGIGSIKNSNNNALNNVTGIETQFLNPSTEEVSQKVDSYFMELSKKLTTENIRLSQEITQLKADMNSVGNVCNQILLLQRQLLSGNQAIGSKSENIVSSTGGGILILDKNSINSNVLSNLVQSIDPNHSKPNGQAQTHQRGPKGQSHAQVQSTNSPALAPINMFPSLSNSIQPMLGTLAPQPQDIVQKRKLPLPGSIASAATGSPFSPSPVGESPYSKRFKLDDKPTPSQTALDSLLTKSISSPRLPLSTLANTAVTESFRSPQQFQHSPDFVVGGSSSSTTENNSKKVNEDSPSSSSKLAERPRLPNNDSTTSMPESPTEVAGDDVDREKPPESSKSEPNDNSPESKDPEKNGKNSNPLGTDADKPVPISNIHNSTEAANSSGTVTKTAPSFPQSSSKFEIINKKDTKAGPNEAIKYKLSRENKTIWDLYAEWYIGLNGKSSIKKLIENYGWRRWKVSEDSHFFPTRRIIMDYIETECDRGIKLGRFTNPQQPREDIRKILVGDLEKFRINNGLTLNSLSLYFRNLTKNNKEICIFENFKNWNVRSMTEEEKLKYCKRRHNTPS
# Assay: PBM E-score (8-mer binding enrichment) (E-score (-0.5 to 0.5)); higher = stronger / more preferred TF binding
# Settings: protein concentration: 100 nM; construct: GST-full length
# Outline: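 Full-length yeast transcription factors or their DNA-binding domains, GST-tagged and expressed with PURExpress, were applied at about 100-200 nM to universal all-10-mer Agilent arrays. These arrays had been made double-stranded by primer extension on fresh or once-stripped slides. Detection used fluorescent anti-GST, normalisation used masliner, and E-scores for ungapped eight-base words pooled with reverse complements came from the Universal PBM Analysis Suite.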
row,Sequence,PBM E-score
1,ATAGAGGG,0.137
2,GCTGCGTA,0.286
3,ATGGAAGC,0.344
4,TCTTCCAA,-0.0111
5,CCGGCTTC,0.358
6,CAGAACCG,0.106
7,CAACCAAC,-0.102
8,AGCCCCGA,-0.108
9,CAAAGAAG,0.184
10,CGAGCCTC,-0.0914
11,GTTCCAAA,0.302
12,CGGCACCC,0.381
13,ATTTGGAG,0.0526
14,GCCCGCCC,0.0747
15,ACCCTGAA,0.192
16,AACCAGAG,0.0777
17,ATTAGGCA,0.00576
18,CATTCGGA,0.00656
19,CCACTTCG,0.0958
20,CGGAACCG,0.18
21,CCAGAGCG,-0.144
22,CGCTAGTC,-0.153
23,AATAGATC,-0.0063
24,GCGTCTAA,0.357
25,GCCGTCCC,-0.0711

row,Sequence,PBM E-score
1,AACGTCGC,-0.00983
2,GGAATTCA,0.192
3,AAAAGCTA,-0.0743
4,CCGCATCG,-0.0819
5,GCGCTTCC,0.348
6,CGAACCCC,0.0243
7,ACGTATAA,0.132
8,CGGTAGCA,-0.0732
9,CTTCTATA,0.187
10,AGGCACTA,-0.113
11,ATTCCAGC,0.299
12,AAACCCGG,0.0332
13,CCATGCCG,-0.2
14,AGTTGCCA,0.134
15,CCAAACAA,0.213
16,AGTCTTCG,-0.124
17,CATTGGAA,0.106
18,CGGGCTGA,-0.241
19,ACGCTTCC,0.313
20,AATGGTGG,-0.00912
21,AGGGATCC,0.286
22,AACAAGTG,0.0405
23,CCAAGGTC,-0.0561
24,AATACCGA,0.0609
25,ACTTCCTA,0.245

row,Sequence,PBM E-score
1,AAGAAGCC,0.401
2,AGCCCGCA,0.225
3,CGACGTCC,0.0613
4,CCTTCCGA,-0.12
5,AACTACTG,-0.0124
6,CCGCTTCG,0.0926
7,GGCATCTA,0.347
8,ACCAGAAA,0.0905
9,AGAGGATA,-0.0247
10,GAGAAAGA,-0.16
11,GCACCCTA,0.297
12,CACCAGAA,0.15
13,CAAGACAC,0.0836
14,AGTGGTGG,0.305
15,CAGAATCC,0.161
16,ACGGTTGC,-0.264
17,AGAGCCAC,0.13
18,GAACCCCC,0.0349
19,ATAAAGGG,0.123
20,CACCACTG,0.167
21,CGAGCGGA,-0.113
22,GGGATCCC,0.419
23,AAGTTCCT,0.163
24,GCACCATA,0.228
25,AGGGCTTA,-0.262

row,Sequence,PBM E-score
1,ACAGCGGT,-0.219
2,GCGTCCCC,0.304
3,AAGGCCTT,-0.343
4,GCTCCGGA,0.121
5,GAGCATCA,-0.0695
6,GGAGTAAC,-0.116
7,CGTCCAAG,-0.0458
8,GTTTGGGA,-0.0986
9,TCTGCCCA,-0.249
10,AAGTGGTC,0.0307
11,AGTGGAAC,0.364
12,AGCCGTGG,-0.108
13,CCACTAGA,0.235
14,CGCCTGTC,-0.105
15,GCCCTGTA,0.0785
16,AGCTTCAA,0.0987
17,ATATACTA,0.174
18,CAGGCCGA,-0.0271
19,CTGGCAGC,0.386
20,AGCTGCCC,0.217
21,AAGCATCG,0.0291
22,AAAGTAAT,0.154
23,GGATTCAC,0.159
24,AATTCCAG,0.274
25,AGGGCAGG,-0.173

row,Sequence,PBM E-score
1,AATGGGAG,0.0925
2,ATAGAAGG,0.0701
3,ACTGGACT,0.134
4,GAATTTCC,0.082
5,CGGCAGCC,0.382
6,AGATGCCG,0.273
7,ACTCTAAT,-0.029
8,ACTGCAAG,-0.185
9,CTTCCTAC,0.18
10,CTGCGCCA,-0.135
11,TCTTCTAA,0.329
12,CCTATAGC,-0.0383
13,GTCATTAA,0.0346
14,GCGCCCAC,0.317
15,ACGAAGAT,0.00119
16,AGTCCTGG,0.0342
17,AGGAGCCA,0.214
18,ACTTCCTG,0.319
19,TGATGCCA,-0.0459
20,ATAGACGC,0.377
21,AACCAAGG,-0.00121
22,ACCCTGCG,-0.0486
23,GATGCGGA,0.033
24,CGGATGCA,0.0929
25,TCCAGAAA,0.304

row,Sequence,PBM E-score
1,AAGGGGTC,-0.19
2,CCCTGTAC,-0.0614
3,ACACCTTA,0.0539
4,CAACTGGC,0.0226
5,CTAGCTGC,0.161
6,AGTGGATG,0.394
7,ATTTGGAA,0.373
8,AGTTCGAA,-0.0147
9,GGTGAGGA,-0.0681
10,TACTTCCA,0.121
11,ATGGATCA,-0.201
12,AGATAACA,-0.0519
13,CGTATCTC,0.0698
14,ATTCCTAC,0.0721
15,CCCACCAG,0.0742
16,ACCAACCA,0.0293
17,GGAGTCCA,0.344
18,CCGCTAGA,-0.00443
19,CGAACCAC,0.0103
20,CGGCAACC,0.29
21,AGTCCCGG,0.108
22,ATGGCGCA,-0.122
23,GGCGCCGA,0.286
24,AGGCACCT,0.16
25,AGCTCGCG,-0.0019

row,Sequence,PBM E-score
1,ATGTGCCG,-0.205
2,CGCTCGAC,-0.094
3,GATTGGAA,0.258
4,CTTTGGAC,-0.147
5,ACGCCCTA,0.178
6,CGGGACCA,0.00102
7,ATGTGAAA,-0.0826
8,CTGCTACA,0.0929
9,AAGAAAAT,0.304
10,AGAGGAAG,0.385
11,ATTTATGC,0.0089
12,GGCAGCTA,0.318
13,CCACCGCG,-0.0592
14,CGGATACG,0.0225
15,CCCACAAA,0.305
16,GCGTCTCA,0.146
17,CCTGCGTA,0.0119
18,CGACCGAC,0.0935
19,ACTGCCTA,0.0876
20,CATGCCTA,-0.112
21,TGATATCA,0.0841
22,ACTTAACC,-0.196
23,TACCAGTA,0.224
24,ATTTGGGA,0.301
